# PMC5540273 (PLoS ONE, 2017)
# What was measured:
# Details in all cases: concentration: 1 μM, replicates: in singlicate; n = 1
# [1] = tested on: T1, ERK4
# T1 construct: gene MAPK4
# [2] = tested on: T2, ERK5
# T2 construct: gene MAPK7
# [3] = tested on: T3, ERK8
# T3 construct: gene MAPK15
# [4] = tested on: ERN1
# [5] = tested on: T4, FAK
# T4 construct: gene PTK2
# [6] = tested on: FER
# [7] = tested on: FES
# [8] = tested on: FGFR1
# [9] = tested on: FGFR2
# [10] = tested on: FGFR3
# [11] = tested on: FGFR4
# [12] = tested on: FGR
# [13] = tested on: FLT1
# [14] = tested on: FLT3-autoinhibited
# [15] = tested on: FLT3
# [16] = tested on: FLT4
# [17] = tested on: FRK
# [18] = tested on: FYN
# [19] = tested on: GAK
# [20] = tested on: T5, GCN2(Kin.Dom.2,S808G)
# T5 construct: gene EIF2AK4
# 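Note: KINOMEscan kinase panel screen.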
Structure (SMILES),%Inh [1] [%],%Inh [2] [%],%Inh [3] [%],%Inh [4] [%],%Inh [5] [%],%Inh [6] [%],%Inh [7] [%],%Inh [8] [%],%Inh [9] [%],%Inh [10] [%],%Inh [11] [%],%Inh [12] [%],%Inh [13] [%],%Inh [14] [%],%Inh [15] [%],%Inh [16] [%],%Inh [17] [%],%Inh [18] [%],%Inh [19] [%],%Inh [20] [%]
CCC(CC)(CC)n1cnc2c(N)ncnc21 [SKF-97620],0,0,1,26,0,0,10,17,100,0,4,4,4,19,11,0,23,7,3,0
Cl.c1ccc(Cn2ccc3cc(Nc4ncnc5ccccc45)ccc32)cc1 [GW275568],46,7,0,0,0,17,15,0,0,28,8,21,24,11,0,8,0,25,25,0
Cc1cc(N2CCC(NS(=O)(=O)c3ccc(F)cc3)CC2)nc(Nc2cccc(C#N)c2)n1.O=C(O)C(F)(F)F [GSK1653537],0,0,31,0,0,18,26,6,0,16,0,26,35,0,4,0,8,19,0,6
COC(=O)c1c(-c2ccccc2)c2cc(Cl)ccc2c(=O)n1Cc1ccc(S(C)(=O)=O)cc1,3,13,6,13,4,0,3,0,8,6,6,0,0,2,0,8,22,0,100,0
Fc1cccc(COc2ccc(Nc3ncnc4sc(-c5ccc[nH]5)cc34)cc2Cl)c1 [GW707818],51,6,0,10,0,12,0,0,0,6,12,3,22,7,0,3,0,45,4,0
Clc1ccc(-c2cc(-c3c[nH]nc3-c3ccccn3)ccn2)cc1 [GW681251],6,0,0,0,0,9,0,0,0,1,13,11,20,0,0,0,0,10,74,7
CN1CCC(n2cnc(-c3ccc(F)cc3)c2-c2ccnc(NC3CCNCC3)n2)CC1 [SB-229482],0,0,0,2,0,0,5,4,0,9,0,0,0,0,27,0,0,1,0,0
COc1ccc(Nc2nccc(N3CCC(NC(=O)Nc4ccc5c(c4)OCO5)C3)n2)cc1 (centres unmarked) [GSK1379745],0,0,48,0,1,33,18,9,1,32,4,28,37,0,45,12,14,3,11,2
O=C(Nc1ccccc1)Nc1ccc(Oc2ccc3nccn3n2)cc1,0,1,14,100,0,0,0,0,8,15,63,19,51,0,25,6,0,0,0,16
Cc1ccc(O)cc1Nc1cc(C(F)(F)F)nc2ccc(-c3ccncc3)cc12 [GW630823],5,9,7,0,3,1,6,0,4,0,5,22,14,0,27,13,14,7,4,0
